Results reported in PubChem BioAssay (NCATS).
Inconclusive results are not listed. Activity calls are given as the source filed them. The call rests on the fitted dose curve; in most records, active means well fitted curve in the direction sought with a large enough effect; inconclusive means small, poorly fitted or top-dose-only effect, or another doubt; inactive means no such curve, though single readings can be large; an effect the other way counts as inactive or inconclusive.

How the values were obtained:
[1] = test system: HACAT; test: qHTS assay to identify novel small-molecules to repurpose for Merkel cell carcinoma treatment (AID 1296009); conditions: MCC and control cell lines, CellTiter-Glo viability, 72 h; at 44.8 µM (top of the series) unless noted; further: nearly all actives have a fitted effect of over 60% in size
Method in brief: (§1)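 CellTiter-Glo luminescence after 72 hr compound exposure at 37 degree celsius gave cell viability. Libraries NPC and MIPE were run as 8- and 11-point dose responses; RLUs normalized to DMSO (negative) and no-cell (cytotoxicity) controls.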

[2] = test system: HEK293T; test: as above; conditions: MCC and control cell lines, CellTiter-Glo viability, 72 h; series mostly up to 44.8 µM
Method in brief: as §1

[3] = test system: C33A; test: Primary qHTS to identify gynecologic anti-cancer compounds using libraries of approved drugs and bioactive compounds (AID 1345084); conditions: Gynecologic cancer cell panel viability, ATPlite luminescence, 48 h; series mostly up to 57.5 µM; further: on the % scale 0 is the no-effect control and ±100 the full control effect; nearly all actives have a fitted effect of over 55% in size
Method in brief: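 In this quantitative HTS, cell killing is estimated from loss of ATP-dependent luciferase light. Cells see five compound concentrations over a 48 h exposure.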

[4] = test system: NIH3T3; test: qHTS assay to identify novel small-molecules to repurpose for Merkel cell carcinoma treatment (AID 1296009); conditions: MCC and control cell lines, CellTiter-Glo viability, 72 h; at 44.8 µM (top of the series) unless noted; further: nearly all actives have a fitted effect of over 60% in size
Method in brief: as §1

CCCCN(CCCC)C(=O)CN1C[C@H](c2ccc3c(c2)OCO3)[C@@H](C(=O)O)[C@@H]1c1ccc(OC)cc1
inactive: outcome [1] | Potency [2] | Potency [3]

COc1ccc2c3c1O[C@H]1C[C@@H](O)C=C[C@@]31CCN(C)C2
inactive: outcome [1] | Potency [2] | Potency [3]

C=C(C(=O)O)[C@@H]1CC=C2CCC[C@H](C)[C@@]2(C)C1
inactive: outcome [1] | Potency [2] | outcome [4] | Potency [3]

COc1cc(C2Oc3c(OC)cc(CCCO[C@@H]4O[C@H](CO)[C@@H](O)[C@H](O)[C@H]4O)cc3C2CO)ccc1O (some centres not stated)
inactive: outcome [1] inactive [at 17.4 µM] | Potency [2] | Potency [3]

COC(=O)CC[C@@H](C)[C@H]1CC[C@H]2[C@@H]3CC(=O)[C@H]4C[C@H](OC(C)=O)CC[C@]4(C)[C@H]3CC[C@]12C
inactive: outcome [1] | Potency [2] | Potency [3]

CC(=O)OC[C@@]12[C@H](O)C[C@]3(C)C(=CCC4[C@@]5(C)CC[C@H](O[C@@H]6O[C@H](C(=O)O)[C@@H](O[C@@H]7O[C@H](CO)[C@@H](O)[C@H](O)[C@H]7O)[C@H](O)[C@H]6O[C@@H]6O[C@H](CO)[C@@H](O)[C@H](O)[C@H]6O)[C@](C)(CO)C5CC[C@]43C)[C@@H]1CC(C)(C)[C@@H](OC(C)=O)[C@@H]2O (some centres not stated)
inactive: outcome [1] inactive [at 9.27 µM] | outcome [2] inactive [at 9.27 µM] | activity change, negative = cytotoxicity [3] -7.61% [at 11.6 µM]

C[C@]1(OC(=O)/C=C/c2ccccc2)C[C@H](O)[C@]2(O)C=CO[C@@H](O[C@@H]3O[C@H](CO)[C@@H](O)[C@H](O)[C@H]3O)C12 (some centres not stated)
inactive: outcome [1] inactive [at 17.4 µM] | Potency [2] | outcome [4] inactive [at 17.4 µM] | Potency [3]

CC(=O)O[C@@H]1C[C@]2(C)[C@@]3(CCC4[C@@]5(C)CC[C@H](O[C@@H]6O[C@H](C(=O)O)[C@@H](O)[C@H](O[C@@H]7O[C@H](CO)[C@H](O)[C@H](O)[C@H]7O[C@@H]7O[C@@H](C)[C@H](O)[C@@H](O)[C@H]7O[C@@H]7OC[C@](O)(CO)[C@H]7O)[C@H]6O[C@@H]6O[C@H](CO)[C@H](O)[C@H](O)[C@H]6O)C(C)(C)C5CC[C@]42C)O[C@@H](O)[C@]12C3CC(C)(C)[C@@H](OC(=O)/C=C/c1ccc(O)c(O)c1)[C@@H]2OC(=O)/C=C/c1ccccc1 (some centres not stated)
inactive: outcome [1] inactive [at 9.27 µM] | outcome [2] inactive [at 9.27 µM] | outcome [4] inactive [at 9.27 µM] | activity change, negative = cytotoxicity [3] 8.85% [at 6.55 µM]

CC1CCC2(O1)C(C)(C)CC(O[C@@H]1O[C@H](CO[C@@H]3OC[C@](O)(CO)[C@H]3O)[C@@H](O)[C@H](O)[C@H]1O)CC2(C)O (some centres not stated)
inactive: outcome [1] inactive [at 17.4 µM] | Potency [2] | outcome [4] inactive [at 17.4 µM] | Potency [3]

COc1cc(C(C)=O)ccc1O[C@@H]1O[C@H](CO[C@@H]2O[C@@H](C)[C@H](O)[C@@H](O)[C@H]2O)[C@@H](O)[C@H](O)[C@H]1O
inactive: outcome [1] inactive [at 17.4 µM] | Potency [2] | outcome [4] inactive [at 17.4 µM] | Potency [3]

CCCC(N[C@@H](C)C(=O)N1[C@H](C(=O)O)C[C@@H]2CCCC[C@@H]21)C(=O)OCC (some centres not stated)
inactive: outcome [1] | Potency [2] | outcome [4] | Potency [3]

C[C@@H]1O[C@@H](O[C@@H]2[C@@H](O)[C@H](O[C@@H]3[C@@H](O)[C@@H](O)[C@H](O[C@H]4[C@H](OC(=O)[C@]56CCC(C)(C)C[C@H]5C5=CCC7[C@@]8(C)C[C@H](O)[C@H](O[C@@H]9O[C@@H](C)[C@H](O)[C@@H](O)[C@H]9O)[C@@](C)(CO)C8CC[C@@]7(C)[C@]5(C)C[C@H]6O)O[C@H](C)[C@H](O)[C@@H]4O)O[C@H]3C)OC[C@H]2O)[C@H](O)[C@H](O)[C@H]1O (some centres not stated)
inactive: outcome [1] inactive [at 9.27 µM] | outcome [2] inactive [at 9.27 µM] | outcome [4] inactive [at 9.27 µM] | activity change, negative = cytotoxicity [3] 1.27% [at 6.55 µM]

COC(=O)C1C(c2ccc(O)cc2)C(C(=O)OC)C1c1ccc(O)cc1 (configuration not stated)
inactive: outcome [1] | Potency [2] | outcome [4] | Potency [3]

CCOC(=O)[C@H](CCc1ccccc1)CC1(C(=O)N[C@H]2CCc3ccccc3N(CC(=O)O)C2=O)CCCC1
inactive: outcome [1] | Potency [2] | Potency [3]

O=C(O[C@H]1[C@@H]2C[C@@H]3OC[C@@](O)([C@H]2[C@H](O[C@@H]2O[C@H](CO)[C@@H](O)[C@H](O)[C@H]2O)O3)[C@@H]1O)c1ccccc1
inactive: outcome [1] inactive [at 17.4 µM] | Potency [2] | outcome [4] inactive [at 17.4 µM] | Potency [3]

COc1c(C)c2c(c(O)c1C/C=C(\C)CC/C=C(\C)CCC(=O)O)C(=O)OC2
inactive: outcome [1] | Potency [2] | Potency [3]

CC(=O)OC[C@@]12[C@H](O)C[C@@H](C)[C@]3(C[C@@H](c4ccoc4)OC3=O)[C@H]1C[C@H](O)C[C@]21CO1
inactive: outcome [1] inactive [at 17.4 µM] | Potency [2] | outcome [4] inactive [at 17.4 µM] | Potency [3]

O=C(O)Cc1nn(Cc2nc3cc(C(F)(F)F)ccc3s2)c(=O)c2nccnc12
inactive: outcome [1] | Potency [2] | Potency [3]

COc1ccc2c(c1O)OC[C@H]1c3ccc(O)cc3O[C@@H]21
inactive: outcome [1] | Potency [2] | outcome [4] | Potency [3]

C=C(C)C(C)C1OC23CC4(CO2)C(CCC2C5(C)CCC(OC6OCC(O)C(OC7OC(CO)C(O)C(OC8OCC(O)C(O)C8O)C7O)C6OC6OC(CO)C(O)C6O)C(C)(C)C5CCC24C)C3C(C)(O)C1OC(C)=O (configuration not stated)
inactive: outcome [1] inactive [at 9.27 µM] | outcome [2] inactive [at 9.27 µM] | activity change, negative = cytotoxicity [3] 2.75% [at 11.6 µM]

CC(=O)c1c(O)cc2cccc3c2c1CC(C)(O)O3 (configuration not stated)
inactive: outcome [1] | Potency [2] | Potency [3]

C[C@]12CC[C@@H]3c4ccc(O[C@@H]5O[C@H](C(=O)O)[C@@H](O)[C@H](O)[C@H]5O)cc4CC[C@H]3[C@@H]1CCC2=O
inactive: outcome [1] | Potency [2] | outcome [4] | Potency [3]

C[C@@]12C[C@]3(O)O[C@H](O1)[C@]1(COC(=O)c4ccccc4)[C@H]3C[C@@]12O[C@@H]1O[C@H](COC(=O)c2ccccc2)[C@@H](O)[C@H](O)[C@H]1O
inactive: outcome [1] inactive [at 17.4 µM] | Potency [2] | Potency [3]

C/C(=C\CCC(C)(O)c1ccc(C)cc1)C(=O)O (configuration not stated)
inactive: outcome [1] | Potency [2] | Potency [3]

CC1=C2[C@@H]([C@H](C)CC[C@H]2/C=C(\C)C(=O)O)[C@H](O)C1
inactive: outcome [1] | Potency [2] | Potency [3]

C/C=C/C=C/C(CC(=O)O)Nc1ccc(C=O)cc1 (configuration not stated)
inactive: outcome [1] | Potency [2] | Potency [3]

c1ccc(C(OC2CCN(CCCc3nn[nH]n3)CC2)c2ccccc2)cc1
inactive: outcome [1] | Potency [2] | outcome [4] | Potency [3]

CC(C)=CCc1ccc(Oc2c(O)cc(C)cc2CO)c(C(=O)O)c1O
inactive: outcome [1] | Potency [2] | outcome [4] | Potency [3]

O=C(/C=C/c1ccc(O)cc1)OC[C@H]1O[C@@H](OC(=O)/C=C/c2ccccc2)[C@H](O)[C@@H](O)[C@@H]1O
inactive: outcome [1] inactive [at 17.4 µM] | Potency [2] | outcome [4] inactive [at 17.4 µM] | Potency [3]

CC(C)c1ccc(CC(=O)N2CCC[C@@H](c3cccc(OC(C)(C)C(=O)O)c3)C2)cc1
inactive: outcome [1] | Potency [2] | Potency [3]

CC1=C2C=C(CO)C(CO)CCC2(C)CCC1=O (configuration not stated)
inactive: outcome [1] | Potency [2] | Potency [3]

COc1cc2c(cc1O)C1(Cc3ccc4c(c3C1=O)OCO4)N(C)CC2 (configuration not stated)
inactive: outcome [1] | Potency [2] | outcome [4] | Potency [3]

CC(=O)c1c(C)cc(O)cc1O[C@@H]1O[C@H](CO)[C@@H](O)[C@H](O)[C@H]1O
inactive: outcome [1] | Potency [2] | outcome [4] | Potency [3]

CC(C)C1=CC2=CCC3[C@](C)(CCC[C@@]3(C)C(=O)O)C2CC1O (some centres not stated)
inactive: outcome [1] | Potency [2] | outcome [4] | Potency [3]

COc1ccc(C(OC2OC(CO)C(O)C(O)C2O)C(C)O)cc1 (configuration not stated)
inactive: outcome [1] | Potency [2] | outcome [4] | Potency [3]

CC1CCC2(C(=O)OC3OC(CO)C(O)C(O)C3O)CCC3(C)C(=CCC4C5(C)CC(O)C(O)C(C)(C(=O)O)C5CCC43C)C2C1(C)O (configuration not stated)
inactive: outcome [1] inactive [at 17.4 µM] | Potency [2] | outcome [4] inactive [at 17.4 µM] | Potency [3]

CC(C)(O)/C=C1/C(=O)C(C)(C)C(=O)C(C)(C)C1(O)O[C@@H]1O[C@H](COC(=O)c2cc(O)c(O)c(O)c2)[C@@H](O)[C@H](O)[C@H]1O (some centres not stated)
inactive: outcome [1] inactive [at 17.4 µM] | Potency [2] | Potency [3]

O=C(O)CCc1cc2ccoc2cc1O[C@@H]1O[C@H](CO[C@@H]2OC[C@](O)(CO)[C@H]2O)[C@@H](O)[C@H](O)[C@H]1O
inactive: outcome [1] inactive [at 17.4 µM] | Potency [2] | Potency [3]

C=C1CC2[C@]3(C)C(=C(O)C(=O)[C@@]2(C)[C@]2(C(=O)OC)C(=O)C(C)OC(=O)[C@@]12C)C(C)(C)C(=O)CC3O (some centres not stated)
inactive: outcome [1] inactive [at 17.4 µM] | Potency [2] | Potency [3]

C[C@]1(O)CC[C@@H]2C(C(=O)O)=CO[C@@H](O[C@@H]3O[C@H](COC(=O)c4ccc(O)cc4)[C@@H](O)[C@H](O)[C@H]3O)[C@@H]21
inactive: outcome [1] inactive [at 17.4 µM] | Potency [2] | Potency [3]

C=C[C@](C)(CC/C=C(\C)C(=O)O)O[C@@H]1OC[C@H](O)[C@H](O)[C@H]1O
inactive: outcome [1] | Potency [2] | Potency [3]

C=C[C@H]1[C@H](O[C@@H]2O[C@H](CO)[C@@H](O)[C@H](O)[C@H]2O)OC=C(C(=O)OC)[C@H]1C[C@@H]1N[C@H](C(=O)O)Cc2c1[nH]c1ccccc21
inactive: outcome [1] inactive [at 17.4 µM] | Potency [2] | Potency [3]

COc1cc(C(O)C(CO)Oc2ccc(CCCO[C@@H]3O[C@@H](C)[C@H](O)[C@@H](O)[C@H]3O)cc2OC)ccc1O (some centres not stated)
inactive: outcome [1] inactive [at 17.4 µM] | Potency [2] | Potency [3]

C[C@H]1[C@H](C)CC[C@]2(C(=O)O[C@@H]3O[C@H](CO)[C@@H](O)[C@H](O)[C@H]3O)CC[C@]3(C(=O)O)C(=CCC4[C@@]5(C)CC[C@H](O[C@@H]6O[C@H](CO)[C@@H](O)[C@H](O)[C@H]6O)C(C)(C)C5CC[C@]43C)[C@H]12 (some centres not stated)
inactive: outcome [1] inactive [at 9.27 µM] | outcome [2] inactive [at 9.27 µM] | activity change, negative = cytotoxicity [3] 2.9% [at 11.6 µM]
